Results as given in PubChem BioAssay (Tox21).
Results filed as inconclusive are left out. Activity calls are given as the source filed them. The call rests on the fitted dose curve; in most records, active means well fitted inhibition curve with a large enough effect in the repeat runs; inconclusive means weak or mixed curves; inactive means no such curve, though single readings can be large or run the other way.

Target: Cytochrome P450 3A4 (Homo sapiens) (UniProt P08684)
Assay: Cytochrome P450 Family 3 Subfamily A Member 4 (CYP3A4) small molecule antagonists: luciferase reporter qHTS assay (AID 1671201); further: nearly all actives have a fitted effect of over 50% in size
Conditions: P450-Glo CYP3A4 enzyme, luciferin luminescence, 1 h; series mostly up to 115 µM; activity change, negative = inhibition: at the top concentration
Excerpt: National Center for Advancing Translational Sciences [NCATS]
U.S. Environmental Protection Agency [EPA]
National Institutes of Environmental Health Sciences [NIEHS]
National Toxicology Program [NTP]
U.S. Food and Drug Administration [FDA]
Cytochrome P450 (CYP) enzymes are membrane-bound hemeproteins that play a key role in metabolism of drugs and xenobiotics. Evaluation of the effect of chemicals on CYP isozymes is useful to minimize the adverse drug reactions and toxicities in drug development process. Tox21 chemicals were tested for their effect on CYP enzyme activities by using P450-Glo (TM) screening systems (Promega Corporation, Madison, WI). These systems provide a luminescent method containing proluciferin substrates and are converted to luciferin products by CYP isozymes. The luciferin products formed are detected with a luciferin detection reagent, and the amount of light produced is proportional to CYP activity. P450-Glo (TM) CYP3A4 screening system (Catalog. No. V9910) was used to detect the compounds that interfere in CYP3A4 activity. The positive control compound used for CYP3A4 assay is ketoconazole (Sigma-Aldrich, St. Louis, MO).
Tox21 Assay Protocol Summary:
Two ul of enzyme-substrate mix was dispensed into medium binding white/solid 1536-well plates (Greiner Bio-One North America Inc., Monroe, NC) using a BioRaptr Flying Reagent Dispenser (FRD, Beckman Coulter, Brea, CA). Compounds dissolved in DMSO and positive control (ketoconazole) were transferred to the assay plates at 23 nl using a Pintool station (Wako, San Diego, CA). The assay plates were incubated at room temperature for 10 min. Then 2 ul of NADPH regeneration solution was added to each well of the assay plates using an FRD and incubated at room temperature for 1 h. The reaction was stopped by adding 4 ul of detection reagent using an FRD and after 20 min incubation at room temperature the luminescence signal was measured using a ViewLux plate reader (Perkin Elmer, Shelton, CT). Data were expressed as relative luminescence units.
On the % scale 0 is the no-effect control and ±100 the full control effect; potency means the concentration at half of the fitted maximal effect.

Cytochrome P450 3A4 (Homo sapiens), sequence (P08684 whole entry, looked up): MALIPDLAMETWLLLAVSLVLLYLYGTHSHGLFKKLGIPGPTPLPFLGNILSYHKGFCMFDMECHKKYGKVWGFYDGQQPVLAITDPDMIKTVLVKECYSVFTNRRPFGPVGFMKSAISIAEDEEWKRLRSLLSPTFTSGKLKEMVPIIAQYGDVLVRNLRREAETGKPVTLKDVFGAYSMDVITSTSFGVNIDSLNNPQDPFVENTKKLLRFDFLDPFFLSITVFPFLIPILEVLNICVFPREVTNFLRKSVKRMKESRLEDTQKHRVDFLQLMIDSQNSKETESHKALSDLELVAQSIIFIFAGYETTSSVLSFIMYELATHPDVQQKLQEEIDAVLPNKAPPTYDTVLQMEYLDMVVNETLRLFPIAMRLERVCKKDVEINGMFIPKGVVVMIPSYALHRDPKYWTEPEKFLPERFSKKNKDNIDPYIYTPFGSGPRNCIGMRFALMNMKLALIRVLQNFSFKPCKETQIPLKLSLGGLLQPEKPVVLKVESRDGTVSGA

Structure (SMILES) | Potency | activity change, negative = inhibition
CC(C)=CCC/C(C)=C/CC/C(C)=C/CO | 25.2 µM (active) | –
CN(C)CCOC(c1ccccc1)c1ccc(Br)cc1 (stereo not given) | – | -12.5% [at 52.9 µM] (inactive)
CCOC(=O)C(F)(F)F | – | 7.86% (inactive)
CCC(CC)Nc1ccc(C)c(C)c1 | – | -32.7% (inactive)
CC1(c2ccccc2)OC(C(=O)O)=CC1=O (stereo not given) | – | 1.73% [at 52.9 µM] (inactive)
NS(=O)(=O)c1ccc(N2CCCCS2(=O)=O)cc1 | – | 6.62% [at 52.9 µM] (inactive)
C1CCCNCCC1 | – | 0.195% (inactive)
CCCCCCCCCCO[C@@H]1O[C@H](CO)[C@@H](O)[C@H](O)[C@H]1O | – | -19.5% (inactive)
O=C1c2ccccc2S(=O)(=O)N1CCCCN1CCN(c2ncccn2)CC1 | – | 30.6% [at 52.9 µM] (inactive)
O=C(O)c1nc(Cl)c(Cl)c(Cl)c1Cl | – | 25.7% (inactive)
C/C=C/C=C/CO | 63.3 µM (active) | –
OC(CN1CCC(Cc2ccc(F)cc2)CC1)c1ccc(Cl)cc1 (stereo not given) | – | 413% [at 52.9 µM] (inactive)
CCCCCCCN | – | 1.16% (inactive)
CC1=CCCC(C)(C)C12CCC(C)O2 (stereo not given) | 79.6 µM (active) | –
CC/C=C\CCOC(=O)CC | – | 0.733% (inactive)
CC(=O)c1ccc2c(c1)N(CCCN(C)C)c1ccccc1S2 | – | 1.53% [at 52.9 µM] (inactive)
Nc1ccc(N)c2c1C(=O)c1ccccc1C2=O | 5.64 µM (active) | –
CC(C)Nc1ccc(NC(C)C)c2c1C(=O)c1ccccc1C2=O | 3.3 µM (active) | –
O=S(=O)(Oc1ccc(Cl)cc1)c1ccccc1 | – | 119% (inactive)
CC(C)(O)c1ccc(CNC(=O)c2cccnc2Oc2ccc(F)cc2)cc1 | 31.7 µM (active) | –

Structure (SMILES) | Potency | activity change, negative = inhibition
CCNc1cc(O)ccc1C | 9.92 µM (active) | –
CCCCCCCCO[C@@H]1O[C@H](CO)[C@@H](O)[C@H](O)[C@H]1O | – | -7.53% (inactive)
CCC(C)(C)CC | – | 1.78% (inactive)
C=C1C(=C/C=C2\CCC[C@]3(C)[C@@H]([C@H](C)/C=C/[C@@H](O)C4CC4)CC[C@@H]23)C[C@@H](O)C[C@@H]1O | – | -17.4% [at 52.9 µM] (inactive)
CC1CCC(=O)C1=O (stereo not given) | – | -1.71% (inactive)
C=CC1CC2C=CC1C2 (stereo not given) | – | 4.6% (inactive)
CCCCCCCCCCCC(=O)OC[C@@H](O)[C@H]1OC[C@H](OCCO)[C@H]1OCCO | 17.4 µM (active) | –
Nc1c(CC(=O)O)cccc1C(=O)c1ccc(Br)cc1 | – | -7.07% [at 52.9 µM] (inactive)
O=C(OCCc1ccccc1)c1ccccc1 | – | 33.7% (inactive)
Nc1ncn([C@H]2C[C@H](O)[C@@H](CO)O2)c(=O)n1 | – | 2.81% [at 52.9 µM] (inactive)
CCCCC(CC)CN1C(=O)C2C3C=CC(C3)C2C1=O (stereo not given) | 1 µM (active) | –
OCCNCc1ccccc1 | – | -19% (inactive)
CC(=O)[O][Al][O]C(C)=O | – | 0.0685% (inactive)
CCOc1ccc(N=Nc2ccc(/C=C/c3ccc(N=Nc4ccc(OCC)cc4)cc3S(=O)(=O)O)c(S(=O)(=O)O)c2)cc1 | – | 4.35% (inactive)
CCCCCCCCCCCCN1CCCCCC1=O | – | -6.06% (inactive)
CC(C)(COC(=O)c1ccccc1)COC(=O)c1ccccc1 | – | 99.4% (inactive)
O=C(O)c1ccc(-n2nc(-c3ccccc3O)nc2-c2ccccc2O)cc1 | – | 0.361% [at 52.9 µM] (inactive)
CCN(CC)CCNC(=O)c1cc(Br)c(N)cc1OC | – | 16.2% [at 52.9 µM] (inactive)
CN(C)c1ccc(/C=C/c2ccc([N+](=O)[O-])cc2)cc1 | – | 3.87% [at 10.5 µM] (inactive)
CC(=O)NO | – | 3.43% [at 52.9 µM] (inactive)
